Screening data: PubChem BioAssay, National Center for Advancing Translational Sciences (NCATS)
Lassa entry inh: Lassa virus entry inhibition; Lassa virus pseudotype entry inhibition, cell reporter; Potency, µM (highest dose often 37.9 µM), without a hit: top-dose activity change, negative = inhibition, usual class: inhibitors; actives 1.2% (n = 300,000); calls by dose curve; tested in HEK293 cells; also: potency is read from the fitted curve at half-maximal effect; nearly all actives have a fitted effect of over 50% in size
FMDV antiviral: blocks foot and mouth disease virus. FMDV antiviral cell-based qHTS. Potency, µM (titrated, usually from 57.9 µM), for inactives: at the top dose activity change, negative = inhibition, most hits filed as inhibitors. actives 1.2% (n = 410,000); calls by dose curve; tested in HEK293T cells; also: read-out not given here; potency is read from the fitted curve at half-maximal effect; nearly all actives have a fitted effect of over 45% in size
HCMV inh: inhibitors of human cytomegalovirus. actives 4.5% (n = 410,000). HFF cells, HCMV-luciferase reporter, 72 h; active compounds read low. activity change, negative = inhibition, % at 57.5 µM; in the data active = activity change below about -60%; inconclusive = no clear call, values can overlap the other calls; inactive = above about -39%
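Luciferase read-out from HCMV-luciferase-infected HFFs (MOI 1 PFU/cell) 72 h post infection at 37C; compounds added after 16 h cell attachment; activity normalized between buffer-only basal and Salinomycin (10uM) inhibitor controls.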
MARV entry inh: blocks Marburg virus binding to or entry into cells. Potency, µM (top dose mostly 37.8 µM), for inactives: at the highest dose activity change, negative = inhibition, hits mostly inhibitors. actives 1.8% (n = 300,000). AID 540276. Marburg virus pseudotyped entry inhibition, cell reporter; calls by dose curve; tested in HEK293 cells; also: potency is read from the fitted curve at half-maximal effect
* = called active by the depositor; ? = inconclusive; nt = no result shown; + = active, no number; [ ] = remark or other dose. A selection: hits, their analogues and other compounds. The true share with any hit is near 6.2%. % is scaled to controls: 0 for no effect and ±100 for the full control effect.

SMILES	Lassa entry inh	FMDV antiviral	HCMV inh	MARV entry inh
COc1ccc(/C=N/Nc2cc(C)nc3ccccc23)cc1	?	?	-104*	?
CCC(C)N(CCNC(=O)c1ccc2c(c1)NC(=O)c1ccccc1S2)C1CCCCC1 (stereo unspecified)	3.2µM*	-19%	0	?
Cc1cccc(N/C(N)=N/c2nc(C(F)(F)F)cc(C(F)(F)F)n2)c1	nt	-14%	?	nt
O=C(O)C1CC(=O)N(c2ccc(Br)cc2)C1 (stereo unspecified)	16%	5%	38	-4%
Cc1cc(C(=O)NNC(=O)Nc2ccc(Cl)cc2)no1	-9%	0%	86	-15%[46.1 µM]
COC(=O)c1ccc(CN=C(NS(=O)(=O)c2ccccc2)c2ccccc2)cc1	nt	24%	7	nt
O=C(CCNC(=O)C1CCN(S(=O)(=O)c2ccccc2)CC1)NCc1ccc(Cl)cc1	nt	-16%	-11	nt
CCCOc1ncnc2c1[nH]c1ccc(C)cc12	nt	-23%	nt	nt
CCc1c(C)sc2nc(C(C)C)nc(SCC(=O)N3CCc4ccccc4C3)c12	21µM*	nt	-90*	?
COc1ccc(CNCCC(c2ccc(OC(C)C)cc2)c2ccccc2OC)cc1 (stereo unspecified)	nt	-30%	-99*	nt
O=C(NCc1nnc(SCc2ccccc2)n1-c1ccc(F)cc1)C12CC3CC(CC(C3)C1)C2	-25%	25µM*	20	?
CCn1c(=S)sc2c(=O)n(-c3ccccc3)c(SC)nc21	-3%	18µM*	-61*	-13%
Cc1ccc(C)c(N2CCN(C3CCCC(C)C3)CC2)c1 (stereo unspecified)	?	?	-35	5µM*
COc1ccc(Nc2cc(C)nc3ccc(OC)cc23)cc1	?	-1%	?	?
O=c1cccc2n1C[C@@H]1C[C@@H]2CN(CC(O)c2ccc([N+](=O)[O-])cc2)C1 (stereo partly specified)	nt	-9%	-8	nt
COc1cc2ccccc2cc1C(=O)NC(=S)Nc1nnn(C)n1	0%	-13%	-25	-2%
O=C1c2ccccc2CC1Sc1nnc(-c2ccccn2)o1 (stereo unspecified)	?	66%	89	?
O=C(Nc1c(F)cccc1F)c1ccc2c(c1)CCN2S(=O)(=O)c1ccccc1	?	0.32µM*	-32	-25%[46.1 µM]
COc1cc(C2c3cc4c(cc3C3OC(=O)C2C3CO)OCO4)cc(OC)c1OC (stereo unspecified)	nt	-5%	-76*	nt
Nc1ccc(Nc2nc(-c3ccncc3)cs2)cc1	?	15%	-99*	?
O=C(Cc1ccccc1)N(Cc1cccnc1)c1nc2c(F)cc(F)cc2s1	13µM*	-3%	0	nt
O=C(Nc1ccc(OCC(F)(F)C(F)F)cc1)c1ccncc1	?	?	-63*	-28%[46.1 µM]
O=C(NCc1ccccc1)[C@@H]1C[C@H]1[C@@H](NP(=O)(c1ccccc1)c1ccccc1)c1ccccc1	1.8µM*	27%	-34	?
COc1ccc(N2C(=O)CC(Sc3nnnn3-c3ccc(F)cc3)C2=O)cc1 (stereo unspecified)	?	-11%	-31	?
COc1ccc(-c2oc3ccc(-c4cc(OC)c(OC)c(OC)c4)cc3c2C(=O)c2ccc(OC)nc2)cc1	nt	-16%	-99*	nt
SMILES	Lassa entry inh	FMDV antiviral	HCMV inh	MARV entry inh
Clc1ccc(/C=C/c2nc3ccccc3[nH]2)c(Cl)c1	10µM*	-85%	-5	?
COc1ccc(OCc2cc(C(=O)N3CCCC(CO)C3)no2)c2ccccc12 (stereo unspecified)	-12%	18%	206	-13%
CCCN(CCC)S(=O)(=O)c1ccc2c(c1)CCCN2C(C)=O	-24%	17%	-22	6%
COc1cc(/C=C/c2cccc[n+]2C)ccc1OCC(=O)Nc1ccccc1C	3%[46.1 µM]	2%	?	0%[46.1 µM]
COc1cc(/C=C/C(=O)OCC(=O)c2c(N)n(C)c(=O)n(C)c2=O)ccc1OCC#N	?	-15%	20	6.3µM*
Cc1c(C(=O)Nc2cccc(C(F)(F)F)c2)sc2nc3n(c(=O)c12)CCCC3	18%[46.1 µM]	18µM*	-16	nt
CN(C)C(=C(C#N)C#N)N1CCN(c2ccc(Cl)cc2)CC1	1%	-9%	?	0%[46.1 µM]
Cc1cc(C(=O)COC(=O)c2ccccc2O)c(C)n1Cc1cccs1	0.33µM*	28µM*	-103*	0.82µM*
COc1cccc(C(=O)N2CCc3c([nH]c4ccccc34)C2c2ccc(SC)cc2)c1 (stereo unspecified)	?	-14%	-64*	nt
COC(=O)C1=C(c2c(C)noc2C)C[C@@H]2CC[C@H]1N2C(=O)NC1CCCCC1	nt	3%	2	nt
Cc1ccc(-n2c(=O)c3sc4ccccc4c3n(CC(=O)NC3CCCC3)c2=O)cc1C	1%[46.1 µM]	-11%	-71*	0%[46.1 µM]
COc1cc(/C=N/NC(=S)Nc2cccc(C(=O)O)c2)cc(OC)c1OC	-1%	-12%	26	21%
CNC(=O)COC(=O)/C=C/c1cn(-c2ccccc2)nc1-c1ccc(C)o1	11%	-24%	-36	6%[46.1 µM]
CC(C)(C)c1ccc2cc(F)cc(F)c2n1	nt	-11%	-29	nt
O=C1/C(=C/c2ccccc2Cl)N2CCC1CC2	nt	-6%	-67*	nt
CC1(C)C[C@@H](O)[C@]2(C)CC[C@]3(C)C(=CCC4[C@@]5(C)CC[C@H](O)[C@](C)(CO)C5CC[C@]43C)[C@@H]2C1 (stereo partly specified)	nt	-24%	4	nt
COc1cccc(C(=O)Nc2cc(C)on2)c1	nt	48%	40	nt
Cc1cc([N+](=O)[O-])nn1CC(=O)Nc1ccccn1	1%	2%	-14	16%[46.1 µM]
Cc1cc(C(=O)CN2C(=O)c3ccccc3S2(=O)=O)c(C)n1C(C)C	2µM*	?	+	0.5µM*
Cc1ccc(OCC(=O)Nc2cccc(-c3nc4ccccc4o3)c2C)cc1C	-11%[46.1 µM]	-16%	-60*	5%[46.1 µM]
Cc1ccc(-n2nc3ccc(NC(=O)c4cccc([N+](=O)[O-])c4C)cc3n2)cc1	-23%	-29%	-25	?
CCSc1nnc2n(-c3ccc(OC)cc3)c(=O)c3c4c(sc3n12)CCCC4	0%	-29%	-85*	12%
O=C(C[C@@H]1CC[C@H](NC(=O)c2ccc3c(c2)OCO3)[C@@H](CO)O1)NCc1ccc(F)cc1	nt	-13%	-8	nt
COc1ccccc1-n1ccnc(SCC(=O)NCCc2ccccc2)c1=O	3%	-11%	-17	12%
O=C(c1cccc(S(=O)(=O)N2CCCC2)c1)N1CCCc2ccccc21	-1%[46.1 µM]	3%	-13	?
SMILES	Lassa entry inh	FMDV antiviral	HCMV inh	MARV entry inh
CCn1c(C)cc(/C=C2/NC(=O)N(c3ccccc3)C2=O)c1C	?	45%	-13	-25%
COc1ccccc1CNC(=O)c1cc(-c2ccc(F)cc2C)n[nH]1	nt	13%	-33	nt
O=C(CSc1nc2ccccc2nc1N1CCCC1)Nc1ccc(F)cc1	nt	10%	-65*	nt
NCCCNc1nc(N)c([N+](=O)[O-])c(NC2CCCCC2)n1	nt	?	-97*	nt
COc1cc(/C(C)=N/NC(=S)NC(C)C)cc(OC)c1OC	-18%	-27%	-102*	?
N#Cc1c(-c2ccc(Cl)cc2)[nH]c2ccccc12	nt	nt	-38	nt
COc1ccccc1Nc1ccc(Nc2ccccc2OC)nn1	-20%	28%	-24	-10%
